The text below walks through data of PubChem BioAssay AID488969 (Vanderbilt High Throughput Screening Facility, 2010).

Over roughly 110,000 compounds, “z-score” has its median near -0.1; the highest 2% begin near 2. This excerpt belongs to a sample that is enriched for the highest values. The source made the active and inactive calls.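 The calls were made as follows: active = z-score in the third read window above 3 or below -3; inactive = the rest.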

In this assay the target is Metabotropic glutamate receptor 8 (Rattus norvegicus) (UniProt P70579). Nature of the assay: rat mGluR8 modulators via GIRK flux, primary screen, cell-based, thallium flux, HTS (AID 488969). To be noted: HEK293 rat mGluR8, GIRK (G protein-gated inwardly rectifying potassium channel) thallium flux, FluoZin2; at 10 µM; stronger effect = higher value; submaximal glutamate (EC20) added with thallium.
Sequence of Metabotropic glutamate receptor 8 (Rattus norvegicus) (P70579 whole entry, looked up): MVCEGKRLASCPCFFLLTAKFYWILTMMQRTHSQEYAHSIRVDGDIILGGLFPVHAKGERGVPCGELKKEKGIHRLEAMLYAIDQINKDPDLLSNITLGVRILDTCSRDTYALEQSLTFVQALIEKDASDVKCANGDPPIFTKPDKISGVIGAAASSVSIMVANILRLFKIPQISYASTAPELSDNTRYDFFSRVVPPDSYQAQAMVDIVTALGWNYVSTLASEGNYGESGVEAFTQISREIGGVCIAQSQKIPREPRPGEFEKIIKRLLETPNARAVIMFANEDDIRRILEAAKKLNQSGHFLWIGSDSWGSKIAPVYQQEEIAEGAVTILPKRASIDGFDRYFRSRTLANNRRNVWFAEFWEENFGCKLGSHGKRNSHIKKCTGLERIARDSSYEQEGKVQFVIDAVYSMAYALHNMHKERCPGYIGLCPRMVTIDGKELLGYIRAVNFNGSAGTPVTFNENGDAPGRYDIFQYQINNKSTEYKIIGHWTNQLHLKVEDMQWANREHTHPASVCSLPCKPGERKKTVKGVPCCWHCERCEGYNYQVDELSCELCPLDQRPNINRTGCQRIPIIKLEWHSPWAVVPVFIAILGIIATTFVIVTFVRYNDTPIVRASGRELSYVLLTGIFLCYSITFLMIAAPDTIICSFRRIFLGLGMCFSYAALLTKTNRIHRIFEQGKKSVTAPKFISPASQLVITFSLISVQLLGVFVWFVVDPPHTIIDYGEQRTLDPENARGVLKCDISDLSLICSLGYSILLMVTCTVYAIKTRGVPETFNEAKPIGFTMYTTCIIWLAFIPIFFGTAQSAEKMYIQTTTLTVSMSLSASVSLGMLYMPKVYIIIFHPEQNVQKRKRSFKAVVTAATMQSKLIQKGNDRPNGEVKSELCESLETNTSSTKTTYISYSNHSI
Compound `CCOC(=O)c1[nH]c(C)c(C(=O)NC2CCCC2)c1C` gave a z-score of -0.06.
With `COc1ccccc1N1CCN(Cc2ccc(O)c3ncccc23)CC1` the figure was -0.0396; with `O=C1OC2(CCCCC2)OC(=O)C1=CNc1nc2ccccc2s1`, 8.02 (active); with `Cc1ccc(S(=O)(=O)n2cnc3cc([N+](=O)[O-])ccc32)c(C)c1C`, -0.143.
`Cc1ccc2[nH]c(=O)c(C(c3nnnn3C(C)(C)C)N3CCN(C(=O)c4ccco4)CC3)cc2c1` (configuration not stated) showed a z-score of -0.0115.
Then `CCN1CCN(Cc2c(O)ccc3c(=O)c(-c4ccc(OC)c(OC)c4)c(C)oc23)CC1`, with -0.348; and `Cc1cccc2c1N1C(=O)c3c(C(=O)O)cccc3C1CC2C` (configuration not stated), with -0.265.
With `S=c1[nH]c2cc(Cl)ccc2s1` the figure was 14.9 (active); with `CCC(CC)C(=O)Nc1ccc(Nc2ccccc2)cc1`, -0.165; with `CCN1CCN(C(=S)NCc2ccc(C)cc2)CC1`, 0.0391.
With `Cc1ccc(/C=C(\C#N)c2nc3ccccc3[nH]2)s1` the figure was -0.0719.
`N#Cc1c(-c2ccccc2)[nH]c(=S)[nH]c1=O`: the z-score is -0.744.
With `COc1ccc(NS(=O)(=O)c2c(C)n(C)c(=O)n(C)c2=O)cc1OC` the figure was -0.0428; with `COc1cc(C)c(Br)cc1S(=O)(=O)N1CCCC1`, 0.188.
With `NCCCCCc1nnc(SCc2ccccc2Cl)o1` the figure was 1.74.
Then `CCOc1cc(-c2cc(-c3ccc(C)cc3)nc(N)c2C#N)ccc1O`, with -0.244.
Take `OC(COc1ccc(OCc2ccccc2)cc1)CN1CCCCC1` (configuration not stated): the z-score worked out at 2.76.
Then `CCOc1ccc(/C=C2/C(=O)N(c3ccc(OC)cc3)C(=S)N2CC(=O)OC)cc1OCC`, with 0.273; and `CCOc1cc(/C=N/NC(=O)CNc2cccc(C)c2)ccc1OC(=O)c1ccccc1`, with 5.52 (active).
Turning to `COC(=O)c1ccccc1NC(=S)NC(=O)c1cccc2ccccc12`, the z-score stood at 0.972.
Then `CCn1cc(CNC(=O)CCSc2nc(-c3ccco3)cc(C(F)(F)F)n2)cn1`, with -0.23; and `CCOC(=O)C1CCC2(CC1)C(C#N)=C(N)Oc1n[nH]c(C)c12` (configuration not stated), with 0.0849; and `CCN(c1c(C)n(C)n(-c2ccccc2)c1=O)S(C)(=O)=O`, with 0.17.
With `CCOC(=O)Cc1csc(NC(=S)NC(=O)CC(C)C)n1` the figure was 1.27.
Then `COn1c(=S)[nH]c2ccccc2c1=O`, with 1.06; and `COc1ccc(S(=O)(=O)Cc2ccc(C(=O)NCc3cccnc3)o2)cc1`, with -0.0868; and `CC1CCN(CC(O)COC2CCC(C(C)(C)C)CC2)CC1` (configuration not stated), with 4.18 (active).
As for `CCOC(=O)c1cnc2ccc(C)cc2c1Sc1ccc(F)cc1`, the z-score was determined as -0.262.
With `O=C(c1ccco1)N1CCN(c2ccc(Cl)c(Cl)c2)CC1` the figure was -0.938; with `O=C(Nc1nsc(-c2ccccc2)n1)c1cccs1`, -0.31; with `COc1cccc(C(=O)Nc2c(F)c(F)c(F)c(F)c2F)c1`, -0.711.
With `O=C(NCCSc1c[nH]c2ccccc12)c1ccco1` the figure was 3.57 (active); with `CCc1cc2c(=O)c(-c3cnn(-c4ccccc4)c3)c(C)oc2cc1OCC(=O)Nc1ccc(F)c(F)c1`, 0.0216.
With `c1ccc(-c2nnc(-c3ccccc3)c(-c3c[nH]c4ccccc34)n2)cc1` the figure was 0.446; with `O=C(O)CCn1c(SCc2ccccc2)nc2ccccc21`, -0.0963.
`Cn1ccc(C(=O)N2CCCc3ccccc32)n1` yielded a z-score of -0.0997.
Compound `CCn1cc(C(=O)NC(=S)Nc2sc3c(c2C(=O)OC)CCCCCC3)cn1` returned a z-score of -0.247.
Regarding `CC(C)(C)NC(=O)Cn1nnc(-c2ccc(Cl)cc2)n1`, the z-score was -0.11.
In turn, `COc1cc(-c2nc(-c3ccc(NC(=O)c4ccc5c(c4)OCO5)cc3)no2)cc(OC)c1OC` showed a z-score of 0.262.
On to `O=C(NNC(=O)c1ccc2c(c1)OCO2)NC12CC3CC(CC(C3)C1)C2`, for which the z-score was -0.287.
`CC(=O)Nc1ccc2nc(C)n(Cc3ccc(Cl)cc3)c(=O)c2c1`: the z-score is -0.376.
Compound `O=C1c2ccccc2C(=O)c2c1ccc(C(=O)N1CCCCC1)c2NCCO` yielded a z-score of 0.68.
Then `COC(=O)c1cccc(NC(=O)NC23CC4CC(CC(C4)C2)C3)c1`, with -0.16.
With `Cc1cccc(NC(=O)N(Cc2nc3ccccc3c(=O)[nH]2)C2CCCC2)c1` the figure was 2.35; with `CCCC(=O)NCc1ccc2c(c1)cc(C)n2C`, -0.371; with `C/C=C/Cn1c(Br)nc2c1c(=O)n(C)c(=O)n2C`, 1.47.
Consider `O=C(Cc1ccccc1)Nc1ccc(N2CCOCC2)cc1N1CCOCC1`, for which the z-score stood at -0.544.
Then `Cc1ccc(S(=O)(=O)N2CCCCC2)cc1NC(=O)COC(=O)C1CC2C=CC1C2` (configuration not stated), with 2.38; and `Nc1ccc(-n2cnc3cc([N+](=O)[O-])ccc32)cc1`, with -0.118.
Then `CC(OC(=O)c1nsc(Cl)c1Cl)C(=O)NC(C)(C)C` (configuration not stated), with 0.181; and `COc1ccc(S(=O)(=O)NC(C)C(=O)O)cc1` (configuration not stated), with -0.408.
With `CCCCOC(=O)Nc1ccc(C(=O)OCCC)cc1` the figure was 3.09 (active); with `COC(=O)c1cn(CC(=O)N2CCCCC2C)c2ccccc12` (configuration not stated), -0.213; with `CCOC(=O)c1nc2cc3n(c(CC(C)C)c-2c1C)CC(C)=C3C`, 0.604.
As to `CCN(CC)c1nc2nonc2nc1N(CC)CC`, the z-score amounted to 2.53.
Take `O=C1CCC(/C=C/c2ccccc2)=NN1Cc1ccccc1Cl`: the z-score is -0.293.
Then `Cc1cccc(S(=O)(=O)NC(Cc2c[nH]c3ccccc23)C(=O)O)c1` (configuration not stated), with 2.17.
For the compound `CCN(CC)C(=O)CSCc1cnn(-c2ccccc2)c1-n1cccc1`, the z-score was 0.216.
Then `CCC(C)c1ccc(NC(=S)Nc2ccc(OC)c(OC)c2)cc1` (configuration not stated), with 5.09 (active).
Then `CCOC(=O)Cn1c(=N)n(CCOc2cccc(C)c2)c2ccccc21`, with 3.95 (active); and `CC(=O)NC(CC(=O)NC1CCCCCC1)c1ccccc1` (configuration not stated), with 0.55; and `CC(Sc1ncnc2ccccc12)C(=O)Nc1ccc2c(c1)OCCO2` (configuration not stated), with -0.25.
Then `O=C1c2cccc3cccc(c23)C(=O)N1c1ccc2ncccc2c1`, with -0.261; and `Cn1c(=O)cc(SCC(=O)NCCC2=CCCCC2)c2ccc(Cl)cc21`, with -0.0516; and `CC1CC(=S)Nc2ccccc2N1Cc1ccccc1` (configuration not stated), with 1.32.
Compound `CCN(C(=O)CSc1ncccc1C(=O)OC(C)C)c1cccc(C)c1` showed a z-score of -0.441.
In the case of `Fc1ccc(C2NC(=S)NC3=C2N2CCC3CC2)cc1` (configuration not stated), the z-score was determined as -0.0689.
With `CCc1ccc2oc(-c3cc(N=Cc4cccc(OC)c4O)ccc3O)nc2c1` the figure was -0.649; with `NC(=O)c1ccc(C(F)(F)F)n(Cc2ccc(Cl)cc2)c1=O`, -0.45; with `NS(=O)(=O)c1ccc(Cc2ncc(C(F)(F)F)cc2Cl)s1`, 1.4.
With `O=C(Nc1ccc(F)cc1)NC1CCCCC1`, the z-score was 0.532.
With `O=C(Nc1ccc(F)cc1)N1CCN(c2ccc3nnc(-c4ccc(F)cc4)n3n2)CC1` the figure was -1.17; with `c1ccc(-c2nc(CSc3n[nH]c(-c4cccs4)n3)cs2)cc1`, 0.259.
The compound `COc1ccccc1Nc1nc(N)nc(CN2CCC(Cc3ccccc3)CC2)n1` registered a z-score of 0.165.
Then `Cc1cccc(N2CSC3=C(C#N)C(c4ccc(C)o4)CC(=O)N3C2)c1` (configuration not stated), with -0.375.
With `COc1ccc(/C=N/NC(=S)Nc2ccccc2)cc1COc1ccccc1F` the figure was -0.0868; with `CC(Sc1ccccn1)C(=O)Nc1ccccc1` (configuration not stated), -0.408; with `CCOC(=O)c1c(C)[nH]c(C(=O)COC(=O)CNC(=O)c2ccc(Cl)cc2)c1C`, 5.97 (active).
With `O=C(NNS(=O)(=O)c1ccc(Cl)cc1)c1sccc1-n1cccc1` the figure was 0.249; with `CC(NC(=O)c1ccc(-c2cc(C(F)(F)F)ccc2Cl)o1)c1ccccc1` (configuration not stated), -0.132.
In the case of `Cc1ccc2c(c1)NC(=O)C(CC(=O)NCCCN1CCCC1)O2` (configuration not stated), the z-score was 0.515.
Then `Cc1csc(NC(=O)C(Cc2ccccc2)n2cccc2)n1` (configuration not stated), with 5.2 (active); and `COC(=O)c1ccc(NC(=O)C(=O)N2CCN(C(=S)NCCc3ccccc3)CC2)cc1`, with -0.154.
On to `O=C(NC(=S)Nc1ccccc1N1CCCCC1)c1ccco1`, for which the z-score was 5.87 (active).
Then `Cc1ccc2nc3sc(C(=O)N4CCCc5ccccc54)c(N)c3cc2c1`, with 0.484; and `CCc1ccccc1NC(=O)CSc1nc2c(c(-c3ccco3)c1C#N)CCCC2`, with 0.16.
Then `S=C(Nc1cccc(Cl)c1)Nc1cccc2cnccc12`, with 2.74; and `Cc1ccc(C)c(OCC(=O)Nc2nc3ccc([N+](=O)[O-])cc3s2)c1`, with 0.0186.
With `CCOc1ccc(OCC)c(NC(=O)c2[nH]c(C)c(C(C)=O)c2C)c1` the figure was 0.862; with `C=CCNC(=S)NNC(=O)c1ccc(OCCC)cc1`, 0.095.
Consider `CCc1nc2ccccc2n1Cc1ccccc1OC`, for which the z-score was -0.822.
The compound `Cc1nn(CC(O)COc2ccc3c(c2)CCC3)c(C)c1C` (configuration not stated) showed a z-score of -0.0908.
Then `CS(=O)(=O)N1CCN(c2ccc(NC(=O)c3cccnc3Cl)cc2)CC1`, with 0.393.
Then `COc1cccc(-c2nnc(NC(=O)C3CCCCC3)o2)c1`, with -0.375; and `CCCN1C(=O)c2cccc3c(N4CCCCC4)ccc(c23)C1=O`, with -0.337.
Then `C=CCN(CC=C)C(=S)NCCc1ccc(OC)c(OC)c1`, with -0.0119; and `COc1cccc(-c2cc(C(=O)NC3CCCC3)no2)c1`, with 5.04 (active); and `O=C(NC(=S)NCC1CCCO1)c1ccc([N+](=O)[O-])cc1` (configuration not stated), with -0.067.
`O/N=C/c1cc(Cl)ccc1OCc1cccc2ccccc12`: the z-score was 2.76.
Then `COc1ccccc1C(=O)NNC(=O)c1cccc(F)c1`, with -0.0578; and `FC(F)Oc1ccccc1NC(=S)Nc1cccc(Cl)c1Cl`, with 3.76 (active); and `O=C1C(=Cc2cccn2-c2ccc(O)cc2)C(=O)c2ccccc21`, with -0.204.
`O=c1c2cc(Cl)ccc2[nH]c(=S)n1Cc1ccccn1`: the z-score is 1.21.
Then `CCn1c(=NC(=O)CSC(C)=O)sc2cc(OC)ccc21`, with 0.477.
With `COc1cc(NC(=O)c2ccc3c(c2)OCO3)c2ncccc2c1`, the z-score is -0.168.
Then `Cn1c(=O)cc(OCCCC(=O)NCc2ccc3c(c2)OCO3)c2ccccc21`, with 8.84 (active); and `CCCCC(=O)Nc1ccc(C(=O)Nc2nc(CC(=O)OCC)cs2)cc1`, with -0.728.
Then `O=C(Nc1nc(-c2cc3ccccc3oc2=O)cs1)c1ccc(Br)o1`, with 13.7 (active); and `CSC(=NC(C)c1ccccc1)NS(=O)(=O)c1cccs1` (configuration not stated), with 0.148.
With `CC(C)COP(=O)(OCC(C)C)C(O)c1ccc(F)cc1` (configuration not stated) the figure was 0.263; with `CC1(C)CC(=O)C/C(=N\NC(=O)Cc2ccccc2)C1`, -0.224.
`CCOC(=O)N1CCN(C(=O)CN(C2CCCCC2)S(=O)(=O)c2ccc(F)cc2)CC1` had a z-score of 0.315.
